The values that follow come from PubChem BioAssay AID504454 (NMMLSC, 2011).

Among all 340,000 compounds or so, about 1,400 (0.41%) were called active.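 How the source made its calls: active means response above a set limit, near 3 SD of response in nonfluorescent compounds (cut at about 42% in these data); inactive means the rest.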 The sample as a whole holds a higher share of actives than the screen did.

Chain of Beta-2 adrenergic receptor (Homo sapiens) (P07550 whole entry, looked up): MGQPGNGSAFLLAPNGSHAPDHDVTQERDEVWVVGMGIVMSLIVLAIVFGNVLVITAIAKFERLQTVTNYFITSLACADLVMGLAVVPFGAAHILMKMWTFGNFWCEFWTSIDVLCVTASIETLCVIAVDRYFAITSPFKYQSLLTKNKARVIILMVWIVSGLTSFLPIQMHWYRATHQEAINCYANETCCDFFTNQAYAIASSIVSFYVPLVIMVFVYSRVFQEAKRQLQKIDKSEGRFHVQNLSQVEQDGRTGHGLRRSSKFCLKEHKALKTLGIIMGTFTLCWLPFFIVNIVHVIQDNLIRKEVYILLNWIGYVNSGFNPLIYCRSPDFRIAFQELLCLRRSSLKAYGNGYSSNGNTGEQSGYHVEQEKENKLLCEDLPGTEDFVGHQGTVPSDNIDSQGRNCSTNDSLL

This test addresses Beta-2 adrenergic receptor (Homo sapiens) (UniProt P07550). Put plainly: beta2AR agonists driving receptor internalization, primary screen, cell-based, FAP fluorogen, flow cytometry (AID 504454). The settings on record: Am2.2-beta2AR cells, hits give high values, concentration not given here. On the technique in general: A flow cytometer gives signals particle by particle.
`Cc1c(/C=N/N2C(=O)C3C4C=CC(C4)C3C2=O)c2ccccc2n1C` (stereo not given): the response is -4.99% (inactive).
With `N#Cc1cccc(NC(=O)COC(=O)c2ccccc2C(=O)c2ccc(Cl)c([N+](=O)[O-])c2)c1`, the response was 46.3% (active).
As for `CC(=O)OCCOCn1cnn2c(=O)c(Br)c(C)nc12`, the response is -5.29% (inactive).
In the case of `COc1ccc(OC)c(NC(=O)c2sc3nc(C)cc(C)c3c2N)c1` it was 72.5% (active); in that of `Cc1ccc2[nH]c(=O)c(CN(C)S(=O)(=O)c3cccc4nonc34)cc2c1`, -5.68% (inactive).
Take `COc1cc(/C=C2\SC(=O)NC2=O)ccc1OCc1ccc(Cl)nc1`: the response is 12.6% (inactive).
Consider `COC(=O)c1[nH]c2ccccc2c1NC(=O)CN1CCCc2ccccc21`, for which the response was 6.44% (inactive).
As to `CCc1c(SCCC(=O)O)nc2ccccc2c1C`, the response is -4.7% (inactive).
In the case of `C#CCOCCOCCOCCNc1nc(N2CCN(C(=O)Cn3cc(CCO)nn3)CC2)nc(N2CCN(C(=O)Cn3cc(CCCN=C(N)N)nn3)CC2)n1` it was 6.34% (inactive).
The same measure for `COc1cc(C#Cc2ccc3cc(CCCO)oc(=O)c3c2)cc(OC)c1`: 45.9% (active); for `COc1ccc(CCNC(=O)c2ccc3c(c2)NC(=O)C(N2CCOCC2)S3)cc1OC` (stereo not given): 3.69% (inactive); for `COc1ccc(S(=O)(=O)N2CCCC(C(=O)NCCCn3ccnc3)C2)cc1OC` (stereo not given): 10.8% (inactive).
In the case of `Clc1cccc(-c2nc(NCC3CCCO3)c3ccccc3n2)c1` (stereo not given) it was -5.27% (inactive); in that of `CC(=O)Nc1ccc(Nc2c3ccccc3nc3ccccc23)cc1`, 51.1% (active); in that of `CSc1ccc(S(=O)(=O)N2CCC(C(=O)NCCc3ccccc3)CC2)cc1`, 21.2% (inactive).
As for `O=C(Nc1ccc([N+](=O)[O-])cc1)C1CC12CCC2` (stereo not given), the response is -2.03% (inactive).
Regarding `CN(CCCNC(=O)CN1C(=O)CC(C)(C)S(=O)(=O)c2ccccc21)C1CCCCC1`, the response is -2.22% (inactive).
The same measure for `COCCn1c(C)cc(C(=O)CSc2nnc(C3CC3)n2C2CC2)c1C`: 6.93% (inactive).
The same measure for `O=C1C2C3C=CC(C4CC34)C2C(=O)N1/N=C/c1ccc(-c2ccccc2[N+](=O)[O-])o1` (stereo not given): 42.1% (active).
With `COc1ccc2ccccc2c1CNc1nnnn1C`, the response was -4.52% (inactive).
As for `CC1Cc2ccccc2N1C(=O)Cn1cnc2ccccc2c1=O` (stereo not given), the response was 6.28% (inactive).
For the compound `Cc1ccccc1OCCC(=O)OCC(=O)NCCc1ccc(S(N)(=O)=O)cc1`, the response was -1.82% (inactive).
In the case of `CC/S(CC1CC1(Cl)Cl)=N\S(=O)(=O)c1ccc(C)cc1` (stereo not given) it was -2.93% (inactive); in that of `COc1ccc(NC(=O)c2sc3nc(C)nc(N4CCN(c5ccccn5)CC4)c3c2C)c(OC)c1`, 16.2% (inactive).
Regarding `CSCCNC(=O)c1ccc2nc(Cc3ccccc3F)oc2c1`, the response is 1.28% (inactive).
The same measure for `CCOc1cc(/C=C2/N=C(c3ccc(C(C)(C)C)cc3)OC2=O)cc(Cl)c1OS(C)(=O)=O`: -2.17% (inactive); for `C#CCOCCOCCOCCNc1nc(N2CCN(C(=O)CCCCCCCCCCNC(=O)Cn3cc(CCCCCN)nn3)CC2)nc(N2CCN(C(=O)CCCCCCCCCCNC(=O)[C@H](CO)n3cc(CCCSC)nn3)CC2)n1`: 64.5% (active).
In the case of `Cc1cc(C)n(CCNS(=O)(=O)c2ccc(Cl)cc2)n1`, the response was -1.1% (inactive).
The same measure for `COCc1cc(C)nc2sc(C(=O)NC3CCCCC3)c(N)c12`: -21.3% (inactive); for `CC(C)CC(=O)NC(=S)NNC(=O)c1cccc([N+](=O)[O-])c1`: -4.1% (inactive).
As to `CCOC(=O)N/N=C/c1cn(Cc2ccccc2Cl)c2ccccc12`, the response was -0.12% (inactive).
The same measure for `Cc1cnc(C)c(N2CCN(C(=O)C3CCC(=O)N(CCc4cccc(F)c4)C3)CC2)n1` (stereo not given): -4.11% (inactive); for `O=C1c2ccccc2C(=O)N1CCC#Cc1ccc2cc(C3(O)CCCCC3)oc(=O)c2c1`: 5.43% (inactive).
As to `S=c1[nH]nc(Nc2ccccc2)s1`, the response was 16.4% (inactive).
In the case of `CCN(CC)c1ccc(C(=O)OCC(=O)c2ccco2)cc1` it was 4.24% (inactive).
In the case of `CCn1c(CNc2ccc(OC)cc2)nnc1SCC(=O)c1ccc(OC)cc1` it was 6.23% (inactive); in that of `Cc1cc(C)c(C2C3=C(Nc4c2c(C)nn4-c2ccccn2)c2ccccc2C3=O)c(C)c1` (stereo not given), 69.5% (active).
On to `CCOC(=O)C1CCN(CC(=O)Nc2ccc(OC)c(S(=O)(=O)N3CCCCC3)c2)CC1`, for which the response is 11.9% (inactive).
The same measure for `CC(=O)Nc1ccc(NC(=O)COC(=O)c2ccccc2C(=O)c2ccccc2)cc1`: -9.28% (inactive); for `CC(C)CCN(C(=O)c1csnn1)C(C(=O)NC1CCCC1)c1ccccc1` (stereo not given): 7.85% (inactive).
As for `COCCNC(=O)C1CCN(S(=O)(=O)c2ccc3c(c2)OCCO3)CC1`, the response was -3.08% (inactive).
`Cc1n[nH]c(=O)c2c1nnn2Cc1ccc(F)cc1`: the response was 2.64% (inactive).
Turning to `CC(=O)Nc1ccc(S(=O)(=O)N2CCN(CCCOc3cc(C)ccc3C)CC2)cc1`, the response is 3.77% (inactive).
For `CCCn1c(N)c(C(=O)CSc2nnc3n2CCCCC3)c(=O)[nH]c1=O`, the response is -3.04% (inactive).
The same measure for `COCCN1C(=O)c2oc3c(C)cc(C)cc3c(=O)c2C1c1cccc(O)c1` (stereo not given): 51.7% (active).
The same measure for `CN(C)S(=O)(=O)Oc1ccccc1C(=O)Nc1ccccc1Cl`: 1.66% (inactive).
Turning to `Cn1c(=O)oc2cc(S(=O)(=O)NCCC(=O)NCc3ccccc3Cl)ccc21`, the response is 0.87% (inactive).
Take `CCOC(=O)c1cnc2c(c(C)nn2CC)c1Cl`: the response was 0.74% (inactive).
With `CCn1cc(/C=C(\NC(=O)c2ccc(C)cc2)C(=O)NCCN2CCOCC2)c2ccccc21`, the response was 4.83% (inactive).
Regarding `COCC1CCN(C(=O)CCc2nnc(C3(c4ccc(Cl)cc4)CCC3)o2)C1` (stereo not given), the response was -4.25% (inactive).
Take `CCOC(=O)/C(C#N)=C/c1ccc(OCC(=O)Nc2ccccc2)c(OC)c1`: the response is 46.3% (active).
For `COC(=O)c1c(NC(=O)C2CC(C)=C(C)CC2C(=O)O)sc2c1CCCCC2` (stereo not given), the response is 4.27% (inactive).
The same measure for `CN1CCN(C(CNS(=O)(=O)c2cccs2)c2cccnc2)CC1` (stereo not given): -2.41% (inactive); for `COc1ccc(OC)c(/C=N/NC(=O)CSc2nnc(C)n2-c2ccccc2)c1`: 8.61% (inactive); for `Cc1nc2ccccc2c(C)c1C(=O)c1ccc(F)cc1`: 1.92% (inactive).
Consider `CC(NC(=O)c1ccccc1)C(=O)Nc1ccccc1` (stereo not given), for which the response is -0.42% (inactive).
For the compound `CCCCNc1c(-c2cccc(Sc3ccc(OC)cc3)c2)nc2ccccn12`, the response is 45% (active).
For the compound `COc1cc(/C=C2\Oc3ccc(C#Cc4ccc(O)cc4)cc3C2=O)cc(OC)c1`, the response is -8.05% (inactive).
For `O=C(Nc1cccnc1)c1ccc(Cl)cc1[N+](=O)[O-]`, the response was 0.76% (inactive).
In the case of `C#CCOCCOCCOCCNc1nc(N2CCN(C(=O)[C@H](CCCCN)n3cc(CCC(=O)O)nn3)CC2)nc(N2CCN(C(=O)[C@H](CCCCN)n3cc(CC(C)O)nn3)CC2)n1` (stereo not given in full) it was 0.88% (inactive); in that of `O=C(CN1CCN(c2cccc(Cl)c2)CC1)Nc1ccc(S(=O)(=O)N2CCOCC2)cc1`, -2.92% (inactive); in that of `CCCOCC(O)CC(CC)C(=O)NNC(=S)Nc1ccccc1` (stereo not given), 2.14% (inactive).
The same measure for `O=C1c2oc3ccccc3c(=O)c2C(c2cccc(O)c2)N1c1ccccn1` (stereo not given): -12.8% (inactive); for `COC(=O)C1(C)NC(c2ccc(F)cc2)C2C(=O)N(c3ccccc3)C(=O)C21` (stereo not given): 1.51% (inactive); for `Cc1cc(C)c(S(=O)(=O)n2cc(C(C)C(N)C(=O)O)c3ccccc32)c(C)c1` (stereo not given): 3.12% (inactive).
The same measure for `Cc1ccc(NC(=O)CN(C)C(=O)Cn2nnc(-c3ccccc3)n2)cc1`: -5.12% (inactive); for `COC(=O)c1[nH]c2ccc(Br)cc2c1NC(=O)Oc1ccccc1`: 43.5% (active); for `CC(C)(C)NC(=O)CN(C(=O)c1ccc(Cl)nc1)c1cccc2ccccc12`: 1.65% (inactive).
Consider `CSCC(=O)N1CCCC(C(=O)c2cc(F)ccc2F)C1` (stereo not given), for which the response is -14.2% (inactive).
In the case of `CCC(CC)NC(=O)/C=C/c1cccc([N+](=O)[O-])c1` it was -1.38% (inactive).
On to `CC(C)OC(=O)c1ccc(COc2ccc3ccc(=O)oc3c2)o1`, for which the response is -3.14% (inactive).
Regarding `Oc1ccccc1C1=NN(c2ccccc2)C(c2ccccc2)C1` (stereo not given), the response is 13.4% (inactive).
In the case of `Brc1ccccc1CN1CCC(Cc2ccccc2)CC1` it was 4.82% (inactive).
In the case of `COc1cc(O)c2c(=O)c3c(O)c(O)ccc3oc2c1OC` it was 27.1% (inactive); in that of `O=C(O)c1ccc(Cn2cnc3c(=S)nc[nH]c32)cc1`, 5.59% (inactive).
The same measure for `CC1=NOC(=O)/C1=C\c1ccccc1`: 10.9% (inactive); for `CCCCNc1c(-c2ccc(OC)c(Sc3ccc(OC)cc3)c2)nc2ccc(Cl)cn12`: 23% (inactive).
On to `CCOC(=O)c1ccc(NC(=O)Cn2nnc(-c3ccc(C)cc3)n2)cc1`, for which the response was 91.8% (active).
In the case of `CCCCNC(=S)NNC(=O)c1cc(C)on1` it was 8.38% (inactive).
As to `COc1ccccc1/C=C/C(=O)NC(=S)N1CCOCC1`, the response is -6.28% (inactive).
The same measure for `Cc1cc(C)nc(S/C=C/C(=O)c2ccccc2)n1`: 41.9% (inactive); for `O=C(NCCCn1ccnc1)C1CCCN(S(=O)(=O)c2cc(Cl)ccc2Cl)C1` (stereo not given): 105% (active).
The same measure for `CC(C)NC(=O)COCc1cc(-c2ccc3c(c2)OCO3)on1`: -5.4% (inactive); for `O=C(NCC1CC1)c1onc(CSc2ccccc2)c1C(=O)NCC1CC1`: -4.02% (inactive); for `Cc1ccc(Cl)cc1NC(=O)CN1CCN(S(=O)(=O)N2CCOCC2)CC1`: 81.7% (active).
Consider `O=C(O)c1cc(S(=O)(=O)Nc2ccc3cn[nH]c3c2)ccc1Br`, for which the response is 7.91% (inactive).
In the case of `O=C(N/C(=C\c1ccc([N+](=O)[O-])cc1)C(=O)N1CCCCC1)c1ccco1` it was 72.5% (active).
For the compound `COc1ccc(CCNC(=O)C(=O)Nc2ccc3nc4n(c(=O)c3c2)CCCCC4)cc1OC`, the response was -7.18% (inactive).
The same measure for `CC(Cc1cccs1)NC(=O)c1cccc(Cl)c1` (stereo not given): 5.14% (inactive); for `O=C(COC(=O)CCc1c[nH]c(=O)[nH]1)Nc1ccccc1Cl`: -3.16% (inactive).
In the case of `O=C(Nc1ccccc1Cl)/C(Cl)=C(\Cl)S(=O)c1ccccc1` (stereo not given) it was 56.9% (active); in that of `COc1ccnc(Oc2ccccc2)c1-c1ncn[nH]1`, 1.34% (inactive).
As for `Nc1cc(N2CCCCCC2)c2nonc2c1[N+](=O)[O-]`, the response is 7.26% (inactive).
The same measure for `C#CCOCCOCCOCCNc1nc(N2CCN(C(=O)[C@H](CCCN=C(N)N)n3cc(C(N)[C@@H](C)CC)nn3)CC2)nc(N2CCN(C(=O)[C@H](CO)n3cc([C@@H](N)C(C)C)nn3)CC2)n1` (stereo not given in full): -10.2% (inactive); for `COc1ccc(S(=O)(=O)N2CCCC(C(=O)Nc3ccc(NC(=O)c4ccccn4)cc3)C2)cc1` (stereo not given): 46.4% (active).
